For 40 molecules, growth results are on record in PubChem BioAssay (NCI).

Compounds without any hit were thinned out: in the full panel of roughly 83,000, 20% have a hit.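 A percent growth of 40 corresponds to 60% growth inhibition; 0 means no net growth; -100 means all cells died. Active threshold: below 10.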 The source made the active and inactive calls.

The subject of this assay is A498 renal. As to the kind of experiment: NCI-60 one-dose screen, 48 h (100 = growth as untreated, 0 = no growth, -100 = all killed). The conditions noted are these: 10 µM unless noted. The procedure:
Growth inhibition of the A498 human tumor cell line is measured as a screen for anti-cancer activity. Cells are grown in 96 well plates and exposed to the test compound for 48 hours. Compounds are tested at a single concentration, which is 10^-5 M for most compounds. The reported endpoint is percent growth (GI% or GIPRCNT), where numbers from 0 - 100% represent growth inhibition, and numbers from -100% - 0 represent cell death. For example, a value of 40 represents 60% growth inhibition. A value of 0 means no net growth occurred over the course of the experiment. A value of -40 indicates 40% of cells at the beginning of the experiment died by the end of the experiment. A value of -100 means all cells are dead at the end of the experiment.
NCI-60 Human Tumor Cell Lines Screen was performed using the standard one-dose NCI protocol, which is described in more detail at https://dtp.cancer.gov/discovery_development/nci-60/default.htm.
Compounds with GIPRCNT values below 10 were considered active. Activity score was based on GIPRCNT using the following formula: […]
Score is 0 for GIPRCNT values of 100 or above, 50 for GIPRCNT values of 0, and 100 for GIPRCNT values of -100.
Turning to `COc1ccc(NC(=O)Nc2ccc(Nc3nc(C)cc(Nc4ccc(C)cc4)n3)cc2)cc1`, the growth is 107% (inactive).
Next, `Cc1cnc(SCc2ccc(Cl)cc2Cl)nc1Nc1ccc(Cl)c(Cl)c1`: 85.7% (inactive); `CSc1cccc(NC(=O)Nc2nc3c(C)cccc3s2)c1`: 106% (inactive).
Next, `CC1CCN(CCCCCOc2ccc3oc4ccccc4c(=O)c3c2)CC1`: 74.4% (inactive); `CC(=O)OCC1OC(OC2C(COC(C)=O)OC(OCCC[S-])C(OC(C)=O)C2OC(C)=O)C(OC(C)=O)C(OC(C)=O)C1OC(C)=O.[Au+].c1ccc(CN2[CH-]N(Cc3ccccc3)C(c3ccccc3)=C2c2ccccc2)cc1` (stereo not given): -1.67% (active); `COc1cc(C(=O)N2CCN(c3ccccc3OC)CC2)c(NC(=O)c2cnccn2)cc1OCc1ccccc1`: 84.9% (inactive).
Next, `OCCNc1nc(NCCO)nc(Nc2ccc(C3=NN(c4cc(Cl)cc(Cl)c4)C(c4ccccc4)C3)cc2)n1` (stereo not given): 85.1% (inactive).
Regarding `O=C1Nc2ccc(Cl)cc2/C1=N/c1nc(-c2ccc(Cl)cc2)cs1`, the growth is -2.57% (active).
Turning to `c1ccc2nc(N3CCOCC3)c(N3CCCCC3)nc2c1`, the growth was 78.3% (inactive).
In the case of `COc1ccc2nc(-c3ccc(OC)c(OC)c3)cc(-c3nnc(SCC(=O)Nc4ccc(C(C)=O)cc4)o3)c2c1`, the growth is 93.6% (inactive).
Next, `COc1ccc([C@H]2[C@@H](F)C(=O)N2c2cc(OC)c(OC)c(OC)c2)cc1F`: -5.5% (active); `Cc1c(Cl)cccc1NC(=O)c1sc2nc3c(cc2c1N)CCCCC3`: -3.71% (active); `Cc1[nH]c2ncnc(Oc3ccc(NC(=O)Nc4ccc(Cl)c(C(F)(F)F)c4)cc3)c2c1C`: 76% (inactive).
The same measure for `COc1ccc(-c2nc(C#N)c(NCC(c3ccco3)N3CCCC3)o2)cc1` (stereo not given): 42.6% (inactive); for `CCOC(=O)c1cnn(-c2nc(-c3ccc(F)cc3)c(C#N)c(N3CCOCC3)n2)c1N`: 71.3% (inactive).
Next, `COC1=CC2C=C(C3N(c4ccccc4)NC(=O)[C@@H]4CCCN34)C(=O)NC2C=C1` (stereo not given in full): 95.9% (inactive); `Cc1ccc(CS/C(=C\c2ccc([N+](=O)[O-])cc2)C(=O)c2ccc(F)cc2)cc1`: 89.4% (inactive).
As to `N#CC1C(c2ccc(Cl)cc2)=Nc2c(c(-c3ccccc3)nn2-c2ccccc2)C12C(=O)Nc1ccc(Cl)cc12` (stereo not given), the growth was 60.3% (inactive).
Next, `N#Cc1c(-c2ccc(F)cc2)nc(N/N=C/c2cccc(O)c2)nc1N1CCOCC1`: 78.7% (inactive).
For `C=C(C)[C@@H]1CC[C@]2(C(=O)O)CC[C@]3(C)[C@H](CC[C@@H]4[C@@]5(C)C[C@@H](CC#Cc6ccc(Cl)cc6)C(=O)C(C)(C)[C@@H]5CC[C@]43C)[C@@H]12`, the growth is -15.1% (active).
The same measure for `O=C(/C(=C/c1ccc([N+](=O)[O-])cc1)SCc1ccc(Cl)cc1)c1ccc(F)cc1`: 70.5% (inactive).
Next, `NS(=O)(=O)c1ccc(N2Cc3cc(Cl)ccc3OC3=C2C(=O)N(CC2CCCCC2)C3=O)cc1`: -72.2% (active); `COc1ccc(C2=NN(c3ccc(S(N)(=O)=O)cc3)C(c3ccc(Cl)cc3)C2)c(O)c1` (stereo not given): 47.2% (inactive).
The same measure for `N#Cc1ccc(Oc2ccc3ccc(=O)oc3c2)cc1`: 99% (inactive); for `COc1ccccc1Nc1nnc(-c2ccc(Cl)cc2)o1`: 45.3% (inactive).
With `O=C1NC(SCc2ccc(F)cc2)=N/C1=C/c1cccc(OCc2ccc(Cl)cc2)c1`, the growth was -5.28% (active).
The same measure for `COc1ccc2nc3nc4ccc[nH]c4cc3c2c1`: 94.4% (inactive).
With `Nc1ccc(C(=O)Nc2cccc(C(=O)Nc3ccc4c(O)c(N=Nc5ccc(N=Nc6ccc(S(=O)(=O)O)cc6)cc5)c(S(=O)(=O)O)cc4c3)c2)cc1`, the growth is 107% (inactive).
Next, `O=[N+]([O-])c1ccc(N=Nc2c(O)c(N=Nc3cc([N+](=O)[O-])cc([N+](=O)[O-])c3O)cc(N=Nc3cc(S(=O)(=O)O)cc4cc(S(=O)(=O)O)cc(O)c34)c2O)cc1`: 107% (inactive); `CCC[S@@](=O)c1ccc2nc(NC(=O)OC)[nH]c2c1`: 87.6% (inactive); `O=C1c2ccccc2C(=O)c2c1oc1c2c(=O)[nH]c2ccc(Cl)cc21`: 80.4% (inactive).
With `Oc1c(CCl)cc(Cl)cc1Cc1cc(Cl)cc(Cc2cc(Cl)cc(CCl)c2O)c1O`, the growth was -4.67% (active).
Next, `S=C(Nc1ccc(Cl)cc1)c1ccccn1`: 69.2% (inactive); `COc1cc(C)ccc1Oc1nc(Nc2ccc(N3CCOCC3)cc2)ncc1N=Cc1cc(C(F)(F)F)cc(C(F)(F)F)c1`: 58.8% (inactive).
Regarding `COc1cc(C(=O)Nc2cc(OC)c3ccn(C)c3c2)cc2c1C[C@]1(C)CC[C@@H](O)C(C)(C)[C@H]1O2`, the growth was -23.1% (active).
On to `C[C@H](Oc1cc(-c2cnn(C3CCNCC3)c2)cnc1N)c1c(Cl)ccc(F)c1Cl`, for which the growth is 68% (inactive).
`C=C1C(=O)O[C@H]2[C@H]1CC/C(COC(=O)NCc1nc3ccccc3[nH]1)=C\CC[C@@]1(C)O[C@@H]21`: the growth is 135% (inactive).
Regarding `c1ccc2c3c([nH]c2c1)C(c1ccc(C2NCCc4c2[nH]c2ccccc42)cc1)NCC3` (stereo not given), the growth is 116% (inactive).
Next, `CC(=O)c1cc2c(N)c(C(=O)Nc3ccccn3)sc2nc1C`: 30.3% (inactive).
Next, `COc1cc(C2=N/C(=C\c3cc4ccccc4nc3Oc3ccccc3)C(=O)N2C(=N)N)cc(OC)c1OC`: 69% (inactive).
